The subject of experiment [1] is MDA-MB-231. Put plainly: cell viability relative to vehicle unstimulated control (fraction); higher = more viable cells. To be noted: pre-treatment time: 18 h then 24 h IFNg/TNF.
Experiment [2] concerns MDA-MB-231. Put plainly: kynurenine production, fold change vs DMSO IFNg/TNF control; higher = more kynurenine produced (less inhibition). To be noted: pre-treatment time: 18 h then 24 h IFNg/TNF. An outline of the steps: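 MDA-MB-231 cells were seeded in 96-well plates at 7 × 10^4/well and, 24 h later, pre-treated for 18 h with each natural product in 0.1% DMSO. They were then stimulated for 24 h at 37°C with IFNγ (1 U/ml) and TNF (6.25 ng/ml). Supernatants were treated with trichloroacetic acid and p-dimethylaminobenzaldehyde and read at 492 nm against 0–100 μM standards. Kynurenine production is expressed as fold change over cytokine-stimulated vehicle wells on the same plate and, in the first screening round, averaged across duplicate plates.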

± gives the standard deviation of the averaged measurements.
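For cell viability relative to vehicle unstimulated control in this document: viability of the cells left after supernatant collection, read with Deep Blue dye added for 4 h, as absorbance at 570 nm minus 600 nm.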

Consider `COc1ccc2c(c1O)-c1c(O)c(OC)cc3c1[C@H](C2)[N+](C)(C)CC3` [Magnoflorine] (compound dose: 10 uM), for which the cell viability in the experiment on MDA-MB-231 [1] came out at 0.966 ± 0.05. For the same compound, the kynurenine production in the experiment on MDA-MB-231 [2] came out at 0.937 ± 0.057. The matching figures for `C[C@@H]1O[C@@H](O[C@H]2[C@H](O[C@H]3CC[C@@]4(C)[C@@H](CC[C@]5(C)[C@@H]4CC=C4[C@@H]6CC(C)(C)CC[C@]6(C(=O)O[C@@H]6O[C@H](CO[C@@H]7O[C@H](CO)[C@@H](O)[C@H](O)[C@H]7O)[C@@H](O)[C@H](O)[C@H]6O)CC[C@]45C)[C@]3(C)CO)OC[C@H](O)[C@@H]2O)[C@H](O)[C@H](O[C@@H]2O[C@H](CO)[C@@H](O[C@@H]3O[C@H](CO)[C@@H](O)[C@H](O)[C@H]3O)[C@H](O)[C@H]2O)[C@H]1O` [Macranthoidin B] (compound dose: 10 uM): 0.9895 ± 0.0011 and 0.787 ± 0.18. Regarding `C=C1C[C@@]23CC[C@H]4[C@@](C)(CCC[C@@]4(C)C(=O)O[C@@H]4O[C@H](CO)[C@@H](O)[C@H](O)[C@H]4O)[C@@H]2CC[C@]1(O[C@@H]1O[C@H](CO)[C@@H](O)[C@H](O)[C@H]1O)C3` [Rubusoside] (compound dose: 10 uM), the cell viability with MDA-MB-231 [1] was 1.07 ± 0.02. For the same compound, the kynurenine production in the experiment on MDA-MB-231 [2] is 0.88 ± 0.065. The matching figures for `O[C@H]1[C@H]2c3cc4c(cc3CN3CC[C@H](C[C@@H]1O)[C@H]23)OCO4` [Dihydrolycorine] (compound dose: 10 uM): 0.961 ± 0.041 and 0.723 ± 0.022. For `C[C@H]1O[C@@H](O[C@H]2[C@@H](O)C[C@H](O[C@H]3[C@@H](O)C[C@H](O[C@H]4CC[C@@]5(C)[C@H](CC[C@@H]6[C@@H]5C[C@@H](O)[C@]5(C)[C@@H](C7=CC(=O)OC7)CC[C@]65O)C4)O[C@@H]3C)O[C@@H]2C)C[C@H](O)[C@@H]1O` [Digoxin] (compound dose: 10 uM), the cell viability in the experiment with MDA-MB-231 [1] is 0.543 ± 0.066. In addition, the kynurenine production in the experiment on MDA-MB-231 [2] stood at 0.103 ± 0.071. For `CC1(C)CC[C@]2(C(=O)O)CC[C@]3(C)C(=CC[C@@H]4[C@@]5(C)CCC(=O)C(C)(C)[C@@H]5CC[C@]43C)[C@@H]2C1` [Oleanonic acid] (compound dose: 10 uM), in that order: 0.957 ± 0.031 and 1.136 ± 0.0017. With `CC1(C)CC[C@]2(C(=O)O)[C@H](O)C[C@]3(C)C(=CC[C@@H]4[C@@]5(C)CC[C@H](O[C@@H]6O[C@H](CO)[C@@H](O)[C@H](O)[C@H]6O)C(C)(C)[C@@H]5CC[C@]43C)[C@@H]2C1` [Ecliptasaponin A] (compound dose: 10 uM), in the experiment on MDA-MB-231 [2], the kynurenine production amounted to 0.88 ± 0.15. Still for that read-out and setting: to `O=C(/C=C/c1ccc(O)c(O)c1)O[C@H]1[C@H](O[C@@H]2O[C@H](CO)[C@@H](O)[C@H](O)[C@H]2O)[C@@H](O)[C@H](OCCc2ccc(O)c(O)c2)O[C@@H]1CO` [Plantamajoside] (compound dose: 10 uM) belongs 0.678 ± 0.24. Consider `CC1=CC23C(=O)C(C=C4COC(C)(C)OC4C24OC(C)(C)OC14)C1C(CC3C)C1(C)C` (configuration not stated) [Ingenol-3,4:5,20-diacetonide] (compound dose: 10 uM), for which the cell viability in the experiment on MDA-MB-231 [1] was 1.04 ± 0.022. Besides, the kynurenine production in the experiment on MDA-MB-231 [2] was determined as 1.11 ± 0.045. The matching figures for `COc1ccc(-c2coc3cc(O)ccc3c2=O)cc1` [Formononetin] (compound dose: 10 uM): 0.988 ± 0.032 and 0.873 ± 0.0092. For `CC(C)=CCC[C@](C)(O[C@@H]1O[C@H](CO[C@@H]2OC[C@@H](O)[C@H](O)[C@H]2O)[C@@H](O)[C@H](O)[C@H]1O)[C@H]1CC[C@]2(C)[C@@H]1[C@H](O)C[C@@H]1[C@@]3(C)CC[C@H](O[C@@H]4O[C@H](CO)[C@@H](O)[C@H](O)[C@H]4O[C@@H]4O[C@H](CO)[C@@H](O)[C@H](O)[C@H]4O)C(C)(C)[C@@H]3CC[C@]12C` [Ginsenoside Rb3] (compound dose: 10 uM), the cell viability in the experiment with MDA-MB-231 [1] stood at 1.01 ± 0.015. The kynurenine production in the experiment with MDA-MB-231 [2] was 0.73 ± 0.19.

Take `O=C(O)C1=CO[C@@H](O[C@@H]2O[C@H](CO)[C@@H](O)[C@H](O)[C@H]2O)[C@@H]2C(CO)=CC[C@H]12` [Geniposidic acid] (compound dose: 10 uM): the cell viability in the experiment on MDA-MB-231 [1] was found to be 1.02 ± 0.015. Moreover, the kynurenine production with MDA-MB-231 [2] came out at 0.715 ± 0.065.
